PubChem BioAssay (EPA / NIEHS)
Results filed as inconclusive are left out. Active and inactive are the calls of the source. How the source made its calls: active means hit-call score of the fitted dose curve at least 0.9, where 1 is the maximum; inconclusive means response in the unintended direction; inactive means score below 0.9.

Assay: ATG_Hpa5_TRANS: Attagene TRANS-FACTORIAL HepG2 Assay for human GAL4-Hpa5 Hepatocyte Transcription Factor Basal Promoter (AID 2282975);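 further: hits are increases in reporter mRNA over DMSO baseline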
Conditions: HepG2 Attagene GAL4-Hpa5 transcription reporter
Protocol: ATG_TRANS is a cell-based, multiplexed-readout assay that uses HepG2, a human liver cell line, with measurements taken at 24 hours after chemical dosing in a 24-well plate.ATG_Hpa5_TRANS is one of 30 assay component(s) measured or calculated from the ATG_TRANS assay. It is designed to make measurements of mRNA induction, a form of inducible reporter, as detected with fluorescence intensity signals by Reverse transcription polymerase chain reaction (RT-PCR) and Capillary electrophoresis technology.Data from the assay component ATG_Hpa5_TRANS was analyzed into 1 assay endpoint. This assay endpoint, ATG_Hpa5_TRANS, was analyzed in the positive analysis fitting direction relative to DMSO as the negative control and baseline of activity. Using a type of inducible reporter, measures of mRNA for gain-of-signal activity can be used to understand the background control at the transcription factor-level as they relate to the gene . Furthermore, this assay endpoint can be referred to as a secondary readout, because this assay has produced multiple assay endpoints where this one serves a background control function. To generalize the intended target to other relatable targets, this assay endpoint is annotated to the background measurement intended target family, where the subfamily is internal marker.
Human liver HepG2 cells are transiently transfected with multiple reporter transcription units (MRTUs) in 6-well plates using FuGene 6 reagent (Roche; 3 ml FuGene/1 mg DNA). The MRTU constructs are regulated by a cis-regulating element (promoter). […] A major difference between the CIS and TRANS system is that in CIS activities of endogenous TFs are measured, whereas the TRANS assay evaluates changes in activities of exogenous, chimeric NR-Gal4 proteins. […] At the end of 24 hour incubation, total RNA was isolated using TriZol reagent (Invitrogen). The isolated RNA is then reverse-transcribed using oligo(dT) primer and Mo-MLV reverse transcriptase (Invitrogen) with DNAse I (Ambion) treatment for 30 min. The one-tenth of the produced cDNA was amplified by PCR using Taq DNA polymerase (Invitrogen) and two reporter sequence-specific primers. The PCR products were fluorescently labeled by primer extension with 6-arboxyfluorescein (6-FAM) 5'-labeled reporter sequence-specific primer (2 min at 95 C, 20 s at 68 C and 10 min at 72 C) and these products were digested with 5U of HpaI (New England Biolabs) for 2h at 37 C. The fragments were purified using Qiaquick PCR columns (Qiagen), analyzed on an ABI 3130xL genetic analyzer (Applied Biosystems) with peak positions identified by using a set of X-rhodamine (ROX)-labeled MapMarker1000 molecular weight standards (BioVentures). The raw capillary electrophoresis data was processed using Attagraph software (Attagene).

Which outcome does the source give for `CNC(=O)ON=CC(C)(C)SC` here?
Its outcome is “inactive”.

Which outcome does the source give for `CCOc1cc(Oc2ccc(C(F)(F)F)cc2Cl)ccc1[N+](=O)[O-]` here?
Its outcome is “inactive”.

With `CCCCC(CC)COC(=O)c1ccccc1C(=O)OCC(CC)CCCC` (stereo not drawn) as the compound, how does the outcome read?
The outcome was “inactive”.

Which outcome does the source give for `COc1nc(C)nc(NC(=O)NS(=O)(=O)c2ccccc2CCC(F)(F)F)n1` here?
Its outcome is “inactive”.

With `COC(=O)N(OC)c1ccccc1COc1ccn(-c2ccc(Cl)cc2)n1` as the compound, how does the outcome read?
Its outcome is “inactive”.

Which outcome does the source give for `C=CC1(C)OC(=O)N(c2cc(Cl)cc(Cl)c2)C1=O` (stereo not drawn) here?
The outcome was “inactive”.

For `CCOP(=S)(OCC)SCn1c(=O)oc2cc(Cl)ccc21`, which outcome is on record?
Its outcome is “inactive”.

Which outcome does the source give for `C=CCC1=C(C)[C@@H](OC(=O)[C@@H]2[C@@H](C=C(C)C)C2(C)C)CC1=O` here?
The outcome was “inactive”.

With `CCCC1COC(Cn2cncn2)(c2ccc(Cl)cc2Cl)O1` (stereo not drawn) as the compound, how does the outcome read?
Its outcome is “inactive”.

With `O=C(O)c1nc(Cl)ccc1Cl` as the compound, how does the outcome read?
Its outcome is “inactive”.

For `OC(c1ccc(Cl)cc1)(c1cncnc1)c1ccccc1Cl` (stereo not drawn), which outcome is on record?
The outcome was “inactive”.

For `CC1COC(Cn2cncn2)(c2ccc(Oc3ccc(Cl)cc3)cc2Cl)O1` (stereo not drawn), which outcome is on record?
Its outcome is “inactive”.

For `COC(=O)C(C)Oc1ccc(Oc2ccc(Cl)cc2Cl)cc1` (stereo not drawn), which outcome is on record?
The outcome was “inactive”.

Which outcome does the source give for `CCc1nn(C)c(C(=O)NCc2ccc(C(C)(C)C)cc2)c1Cl` here?
Its outcome is “inactive”.

For `C#CCOS(=O)OC1CCCCC1Oc1ccc(C(C)(C)C)cc1` (stereo not drawn), which outcome is on record?
Its outcome is “inactive”.

With `O=C(Nc1ccccc1)Nc1ccnc(Cl)c1` as the compound, how does the outcome read?
Its outcome is “inactive”.

For `Cc1ccc(-c2c(Cl)nc(C#N)n2S(=O)(=O)N(C)C)cc1`, which outcome is on record?
Its outcome is “inactive”.

With `N#CC(CCc1ccc(Cl)cc1)(Cn1cncn1)c1ccccc1` (stereo not drawn) as the compound, how does the outcome read?
The outcome was “inactive”.

For `COP(=S)(OC)Oc1nc(Cl)c(Cl)cc1Cl`, which outcome is on record?
The outcome was “inactive”.

For `COc1ccc(C(c2ccc(OC)cc2)C(Cl)(Cl)Cl)cc1`, which outcome is on record?
Its outcome is “inactive”.

For `CC(C)C1(C)N=C(c2nc3ccccc3cc2C(=O)O)NC1=O` (stereo not drawn), which outcome is on record?
Its outcome is “inactive”.

Which outcome does the source give for `COc1nc(NC(C)C)nc(NC(C)C)n1` here?
Its outcome is “inactive”.

With `CO/C=C(/C(=O)OC)c1ccccc1Oc1cc(Oc2ccccc2C#N)ncn1` as the compound, how does the outcome read?
Its outcome is “inactive”.

For `CCCCNC(=O)OCC#CI`, which outcome is on record?
Its outcome is “inactive”.

For `CCOC(=O)C(Cl)Cc1cc(-n2nc(C)n(C(F)F)c2=O)c(F)cc1Cl` (stereo not drawn), which outcome is on record?
The outcome was “inactive”.

With `Cc1c(F)c(F)c(COC(=O)C2C(/C=C(\Cl)C(F)(F)F)C2(C)C)c(F)c1F` (stereo not drawn) as the compound, how does the outcome read?
Its outcome is “inactive”.

Which outcome does the source give for `CC(C)Oc1cc(-n2nc(C(C)(C)C)oc2=O)c(Cl)cc1Cl` here?
The outcome was “inactive”.

For `Fc1ccc(Oc2ccnc3cc(Cl)cc(Cl)c23)cc1`, which outcome is on record?
The outcome was “inactive”.

With `Cc1cc(Cl)ccc1OCC(=O)O` as the compound, how does the outcome read?
Its outcome is “inactive”.

Which outcome does the source give for `CCNc1nc(Cl)nc(NCC)n1` here?
Its outcome is “inactive”.

Which outcome does the source give for `COP(N)(=O)SC` (stereo not drawn) here?
The outcome was “inactive”.

Which outcome does the source give for `CC(Oc1ccc(Cl)cc1Cl)C(=O)O` (stereo not drawn) here?
The outcome was “inactive”.

For `CCCN(CCC)c1c([N+](=O)[O-])cc(S(N)(=O)=O)cc1[N+](=O)[O-]`, which outcome is on record?
Its outcome is “inactive”.
